The values below come from PubChem BioAssay (EPA / NIEHS).

Each structure is given as a SMILES string. Activity calls are given as the source filed them. How the source made its calls: active means hit-call score of the fitted dose curve at least 0.9, where 1 is the maximum; inactive means score below 0.9.

The nature of this experiment: CCTE_Shafer_MEA_dev_interburst_interval_mean: CCTE's Neural Network Formation Assay for Mean Interburst Interval, Shafer Lab (AID 2284046). The protocol: CCTE_Shafer_MEA_dev assay is conducted using Axion Biosystems 48 well microelectrode array (MEA) plates and Maestro recording system. Each well of the MEA plate contains a grid of 16 microelectrodes embedded in the culture surface. Electrically active cells, such as neurons, can be cultured over the electrodes, and electrical activity in these cells can be recorded extracellularly. The spontaneous firing of neurons is captured from each electrode on a microsecond timescale providing both temporally and spatially precise data. […] The CCTE_Shafer_MEA_dev assay uses primary cultures of rat cortical neurons. Recordings are made on days post-plating 5, 7, 9 and 12. As these cultures mature over time, neural networks develop functional activity and form cohesive networks in which electrical activity can be highly coordinated. CCTE_Shafer_MEA_dev_interburst_interval_mean is 1 of 19 assay components of the CCTE_Shafer_MEA_dev assay. It measures the average time interval between consecutive single-electrode bursts (temporally-clustered groups of action potential firing) during a recording in a microelectrode array (MEA) using Axion Biosystems Maestro 768 channel amplifier with the AxIS adaptive spike detector. The mean inter-burst interval is averaged across the actively bursting electrodes to report a well-mean value. To collapse across multiple recordings made on days post-plating 5, 7, 9 and 12, the trapezoidal area-under-the-curve of the component is calculated.Data from the assay component CCTE_Shafer_MEA_dev_interburst_interval_mean was analyzed into 1 assay endpoint. This assay endpoint, CCTE_Shafer_MEA_dev_interburst_interval_mean, was analyzed in the negative analysis fitting direction relative to DMSO as the negative control and baseline of activity. Using a type of functional reporter, gain or loss-of-signal activity can be used to understand electrical activity.
On the day prior to culture, each well was coated thoroughly with 150 uL of 0.05% polyethyleneimine (PEI, Sigma Cat P3143) in 50 mM HEPES (Sigma Cat H7523) at a pH of 8. The plate was incubated at 37C for one hour. PEI was rinsed out with 500 uL of sterile water three times. Plates were stored at 4C until the day of culture. This culture was plated at a seeding density of 1.5 x 10^5 cells/well on a 48-well MEA plate, prepared as described above. Cells were administered via a 25 uL media/laminin ([…]; Sigma Cat L2020-1MG) drop directly onto the microelectrode array, as adding the cells with the laminin results in better attachment than pre-coating with laminin. After 2 hours, an additional 475 uL of cortical media was added and the cells returned to the incubator. Exposure starts at day 0 of plating and is continued over twelve days of network development until the experiment is terminated. Cells are fed with fresh medium on DIV 5 and 9, following the recordings on those days. The entire volume of media in the well is exchanged and any vehicle or compound treatment is renewed. Complete details are found in OP-NHEERL/ISTD/SBB/TJS/2015-03-r0 (available on request, email shafer.tim@epa.gov). Measurement of the electrical activity is non-invasive, and recordings can be made from the same plate over multiple different days of the culture. In cortical neurons, this allows for the measurement of extracellular action potentials over the period during which networks form in the MEA plate.
`O=P(O)(O)OCCC(F)(F)C(F)(F)C(F)(F)C(F)(F)C(F)(F)C(F)(F)F`: the compound was called inactive.

Regarding `FC(F)(F)C(F)(F)CNCC(F)(F)C(F)(F)F`, the outcome was inactive.

As for `O=C(O)C(F)(F)C(F)(F)C(F)F`, the result was inactive.

For orientation: AC50 means the midpoint of the concentration-response curve, whichever way the signal moves. With `C=CC(=O)OCC(F)(F)C(F)(F)C(F)(F)C(F)(F)COC(=O)C=C`, the AC50 is 4.2 µM (active).

Turning to `FC(F)(F)C(F)(F)C(F)(F)C(F)(F)C(F)(F)CCI`, the call was inactive.

For `O=C(O)C(F)(F)C(F)(F)C(F)(F)C(F)(F)C(F)(F)C(F)(F)C(F)(F)C(F)(F)C(F)(F)C(F)F`, the result was inactive.

`NC(=O)C(F)(F)C(F)(F)C(F)(F)C(F)(F)F`: the compound was classed as inactive.

As to `O=S(=O)(OCCOC(F)(F)F)C(F)(F)F`, the result was inactive.

Consider `CC(CCl)OP(=O)(OC(C)CCl)OC(C)CCl` (stereo not drawn), for which the compound was classed as inactive.

On to `FC(F)(F)C(F)(F)C(F)(F)C(F)(F)C(F)(F)C(F)(F)CC1CO1` (stereo not drawn), for which the outcome was inactive.

Take `N=C(N)C(F)(F)C(F)(F)C(F)(F)C(F)(F)C(F)(F)C(F)(F)C(F)(F)F`: the call was inactive.

In the case of `O=C(O)C=C(C(F)(F)F)C(F)(F)F`, the compound was classed as inactive.

Turning to `OCCCC(F)(F)C(F)(F)C(F)(F)F`, the call was inactive.

As for `COC(=O)CCC(F)(F)C(F)(F)C(F)(F)C(F)(F)F`, the outcome was inactive.

As for `O=C(O)C(F)(F)C(F)(F)C(F)(F)C(F)(F)C(F)(F)C(F)(F)C(F)(F)C(F)(F)Cl`, the outcome was inactive.

Take `OC[C@@H](O)[C@@H](O)[C@H](O)[C@@H](O)CO`: the compound was called inactive.

As to `Cc1ccc(S(=O)(=O)OCC(F)(F)C(F)(F)C(F)(F)C(F)(F)C(F)(F)C(F)F)cc1`, the compound was called inactive.

As for `CC(C)(C)C(=O)CC(=O)C(F)(F)C(F)(F)C(F)(F)F`, the outcome was inactive.

On to `OCC(F)(F)C(F)(F)C(F)(F)C(F)F`, for which the outcome was inactive.

Consider `O=C(O)C(F)(F)C(F)(F)C(F)(F)F`, for which the result was inactive.

Consider `OCC(F)(F)C(F)(F)C(F)(F)C(F)(F)C(F)(F)C(F)F`, for which the outcome was inactive.

As for `OCC(F)(F)C(F)(F)C(F)(F)F`, the compound was classed as inactive.

Regarding `O=S(=O)(OCC(F)F)C(F)(F)F`, the compound was classed as inactive.
